# Measurements from PubChem BioAssay (EPA / NIEHS).
# Active and inactive are the calls of the source. How the source made its calls: active means hit-call score of the fitted dose curve at least 0.9, where 1 is the maximum; inactive means score below 0.9.
# Experiments:
# Conditions in all cases: mRNA level, 48 h; actives raise or lower the signal
# CYP4A11 (gene 1579) = test: LTEA_HepaRG_CYP4A11: Life Technologies and Expression Analysis (LTEA) Assay for CYP4A11 using HepaRG (AID 2283486)
# Summary of the method: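 Readout is CYP4A11 transcript level by qRT-PCR, normalized to three housekeeping genes and fitted bidirectionally against 0.5% DMSO. Human HepaRG cells were treated 48 h, in duplicate, with an 8-point half-log series topping at 100 uM.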
# [1] = read-out: Cytochrome P450 3A4 (Homo sapiens) (UniProt P08684); test: LTEA_HepaRG_CYP3A4: Life Technologies and Expression Analysis (LTEA) Assay for CYP3A4 using HepaRG (AID 2283487)
# Summary of the method: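 Differentiated HepaRG cells in serum-free induction medium exposed in duplicate for 48 h to 8 half-log concentrations up to 100 uM in 0.5% DMSO. CYP3A4 mRNA measured by qRT-PCR normalized to ACTB, GAPDH and POLR2A; bidirectional fit versus DMSO.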
# [2] = read-out: DNA damage-inducible transcript 3 (DDIT3), DDIT3 (gene 1649); test: LTEA_HepaRG_DDIT3: Life Technologies and Expression Analysis (LTEA) Assay for DNA damage-inducible transcript 3 (DDIT3) using HepaRG (AID 2283488)
# Summary of the method: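 HepaRG cells, 48 h after plating, exposed 48 h in serum-free induction medium to 8 half-log concentrations up to 100 uM in 0.5% DMSO, in duplicate. DDIT3 mRNA measured by TaqMan qRT-PCR, normalized to ACTB, GAPDH and POLR2A. Fitted bidirectionally against DMSO.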
# [3] = read-out: Pro-epidermal growth factor (Homo sapiens) (UniProt P01133); test: LTEA_HepaRG_EGF: Life Technologies and Expression Analysis (LTEA) Assay for Epidermal growth factor (EGF) using HepaRG (AID 2283489)
# Summary of the method: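 EGF transcript measured by Fluidigm TaqMan qRT-PCR with three housekeeping genes for normalization, 48 h after dosing HepaRG cultures in duplicate (top 100 uM, half-log steps, 0.5% DMSO vehicle). Gain or loss relative to DMSO fitted.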
# [4] = read-out: Early growth response protein 1 (EGR1) transcription factor, EGR1 (gene 1958); test: LTEA_HepaRG_EGR1: Life Technologies and Expression Analysis (LTEA) Assay for Early growth response protein 1 (EGR1) transcription factor using HepaRG (AID 2283490)
# Summary of the method: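 Differentiated human HepaRG cells in serum-free induction medium were exposed in duplicate for 48 h to eight concentrations (top 100 uM, half-log steps) in 0.5% DMSO. EGR1 mRNA was quantified by qRT-PCR, normalized to ACTB, GAPDH and POLR2A, and fitted bidirectionally versus DMSO.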
# [5] = read-out: Ezrin (EZR), EZR (gene 7430); test: LTEA_HepaRG_EZR: Life Technologies and Expression Analysis (LTEA) Assay for Ezrin (EZR) using HepaRG (AID 2283491)
# Summary of the method: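 Differentiated human HepaRG cells, 48 h after plating, were exposed in serum-free induction medium for 48 hours to eight half-log concentrations up to 100 uM in 0.5% DMSO. EZR mRNA was measured by TaqMan qRT-PCR, normalized to ACTB, GAPDH and POLR2A, and fitted bidirectionally against DMSO.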
# [6] = read-out: Cytochrome P450 3A7 (Homo sapiens) (UniProt P24462); test: LTEA_HepaRG_CYP3A7: Life Technologies and Expression Analysis (LTEA) Assay for CYP3A7 using HepaRG (AID 2283492)
# Summary of the method: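 CYP3A7 transcript measured by qRT-PCR (ACTB, GAPDH, POLR2A normalization) after 48 h chemical exposure of HepaRG cells in duplicate. Eight half-log concentrations, maximum 100 uM, 0.5% DMSO vehicle; bidirectional curve fitting against DMSO baseline.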
# CYP3A5 (gene 1577) = test: LTEA_HepaRG_CYP3A5: Life Technologies and Expression Analysis (LTEA) Assay for CYP3A5 using HepaRG (AID 2283493)
# Summary of the method: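 HepaRG cells, plated 48 h then in serum-free induction medium, dosed in duplicate for 48 h with eight half-log concentrations up to 100 uM in 0.5% DMSO. Gene mRNA by Fluidigm TaqMan qRT-PCR, normalized to ACTB, GAPDH, POLR2A.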
# [7] = read-out: Fatty Acid-Binding Protein 1 (FABP1), FABP1 (gene 2168); test: LTEA_HepaRG_FABP1: Life Technologies and Expression Analysis (LTEA) Assay for Fatty Acid-Binding Protein 1 (FABP1) using HepaRG (AID 2283494)
# Summary of the method: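 Differentiated human HepaRG cells were exposed in duplicate for 48 h in serum-free induction medium to 8-point half-log concentration series topping at 100 uM in 0.5% DMSO. FABP1 mRNA measured by TaqMan qRT-PCR, normalized to ACTB/GAPDH/POLR2A; bidirectional fit versus DMSO.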
# [8] = read-out: Cytochrome P450 4A22 (Homo sapiens) (UniProt Q5TCH4); test: LTEA_HepaRG_CYP4A22: Life Technologies and Expression Analysis (LTEA) Assay for Cytochrome P450 4A22 (CYP4A22) using HepaRG (AID 2283495)
# Summary of the method: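 Gene expression measured by qRT-PCR against three housekeeping genes (ACTB, GAPDH, POLR2A), with gain or loss fitted relative to 0.5% DMSO vehicle. HepaRG cultures received 48 h chemical treatment, top concentration 100 uM, half-log steps, duplicate wells.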
# [9] = read-out: Cytochrome P450 7A1 (Homo sapiens) (UniProt P22680); test: LTEA_HepaRG_CYP7A1: Life Technologies and Expression Analysis (LTEA) Assay for Cytochrome P450 7A1 (CYP7A1) using HepaRG (AID 2283496)
# Summary of the method: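 HepaRG cells plated 48 h, then switched to serum-free induction medium and exposed in duplicate for 48 h to 8-point half-log series from 100 uM in 0.5% DMSO. CYP7A1 mRNA by qRT-PCR (TaqMan), normalized to ACTB/GAPDH/POLR2A; bidirectional fit versus DMSO.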
# [10] = read-out: Glutathione S-Transferase (GSTA2), GSTA2 (gene 2939); test: LTEA_HepaRG_GSTA2: Life Technologies and Expression Analysis (LTEA) Assay for Glutathione S-Transferase (GSTA2) using HepaRG (AID 2283497)
# Summary of the method: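 Human HepaRG cells, plated 48 h, then exposed in serum-free induction medium for 48 h to eight half-log concentrations up to 100 uM in 0.5% DMSO, duplicate. GSTA2 mRNA by qRT-PCR, normalized to ACTB/GAPDH/POLR2A; bidirectional fit versus DMSO.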
# [11] = read-out: Glutamate-cysteine ligase catalytic (GCLC), GCLC (gene 2729); test: LTEA_HepaRG_GCLC: Life Technologies and Expression Analysis (LTEA) Assay for Glutamate-cysteine ligase catalytic (GCLC) using HepaRG (AID 2283498)
# Summary of the method: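 Differentiated human HepaRG cells, plated 48 h then switched to serum-free induction medium, were exposed in duplicate for 48 h to 8 half-log concentrations topping at 100 uM in 0.5% DMSO. GCLC mRNA was quantified by qRT-PCR against ACTB, GAPDH and POLR2A.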
# [12] = read-out: Glutamate-cysteine ligase regulatory (GCLM), GCLM (gene 2730); test: LTEA_HepaRG_GCLM: Life Technologies and Expression Analysis (LTEA) Assay for Glutamate-cysteine ligase regulatory (GCLM) using HepaRG (AID 2283500)
# Summary of the method: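 Differentiated HepaRG cells exposed 48 h in serum-free induction medium to eight half-log concentrations up to 100 uM (0.5% DMSO). GCLM mRNA by TaqMan qRT-PCR, normalized to ACTB, GAPDH and POLR2A; bidirectional fit versus DMSO.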
# [13] = read-out: Glutathione S-transferase M3 (GSTM3), GSTM3 (gene 2947); test: LTEA_HepaRG_GSTM3: Life Technologies and Expression Analysis (LTEA) Assay for Glutathione S-transferase M3 (GSTM3) using HepaRG (AID 2283501)
# Summary of the method: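 GSTM3 transcript levels came from Fluidigm TaqMan qRT-PCR normalized to three housekeeping genes, fitted in both directions against DMSO. HepaRG cultures received chemicals for 48 h in serum-free induction medium (0.5% DMSO), 8 half-log concentrations up to 100 uM, duplicate.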
# [14] = read-out: Heat shock 70 kDa protein 1 (HSPA1A), gene 3303; test: LTEA_HepaRG_HSPA1A: Life Technologies and Expression Analysis (LTEA) Assay for Heat shock 70 kDa protein 1 (HSPA1A) using HepaRG (AID 2283502)
# Summary of the method: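 Human HepaRG cells in serum-free induction medium were exposed in duplicate for 48 h to 8 half-log concentrations, highest 100 uM, in 0.5% DMSO. HSPA1A mRNA read by TaqMan qRT-PCR, normalized to ACTB, GAPDH, POLR2A, fitted bidirectionally against DMSO.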
# [15] = read-out: Hypoxia-inducible factor 1-alpha (Homo sapiens) (UniProt Q16665); test: LTEA_HepaRG_HIF1A: Life Technologies and Expression Analysis (LTEA) Assay for Hypoxia-inducible factor 1 (HIF1A) Trancription factor using HepaRG (AID 2283503)
# Summary of the method: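 Differentiated HepaRG cells in serum-free induction medium exposed 48 h, in duplicate, to 8-point half-log series from 100 uM in 0.5% DMSO. HIF1A mRNA measured by TaqMan qRT-PCR, normalized to ACTB/GAPDH/POLR2A, fitted bidirectionally versus DMSO.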
# [16] = read-out: 3-Hydroxy-3-Methylglutaryl-CoA Synthase 2 (HMGCS2), HMGCS2 (gene 3158); test: LTEA_HepaRG_HMGCS2: Life Technologies and Expression Analysis (LTEA) Assay for 3-Hydroxy-3-Methylglutaryl-CoA Synthase 2 (HMGCS2) using HepaRG (AID 2283504)
# Summary of the method: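 Readout is HMGCS2 transcript by qRT-PCR, housekeeping-normalised (ACTB/GAPDH/POLR2A) and fitted bidirectionally against 0.5% DMSO. Differentiated HepaRG cells received chemicals 48 h, duplicate wells, eight half-log concentrations topping at 100 uM.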
# HGF (gene 3082) = test: LTEA_HepaRG_HGF: Life Technologies and Expression Analysis (LTEA) Assay for Hepatocyte Growth Facto (HGF) using HepaRG (AID 2283505)
# Summary of the method: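 HGF transcript was quantified by TaqMan qRT-PCR against three housekeeping genes after 48 h treatment of HepaRG cells. Exposure ran in duplicate over eight half-log steps topping at 100 uM in 0.5% DMSO vehicle.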
# [17] = read-out: growth arrest and DNA damage 45 (GADD45G), GADD45G (gene 10912); test: LTEA_HepaRG_GADD45G: Life Technologies and Expression Analysis (LTEA) Assay for growth arrest and DNA damage 45 (GADD45G) using HepaRG (AID 2283499)
# Summary of the method: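 GADD45G transcript level by qRT-PCR (housekeeping-normalized: ACTB, GAPDH, POLR2A) after 48 h chemical treatment of a single HepaRG lot in serum-free induction medium; eight-point half-log series up to 100 uM in 0.5% DMSO, duplicates, up- or down-regulation scored.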
# Hypoxia-inducible factor 1-alpha (Homo sapiens), sequence (Q16665 whole entry, looked up): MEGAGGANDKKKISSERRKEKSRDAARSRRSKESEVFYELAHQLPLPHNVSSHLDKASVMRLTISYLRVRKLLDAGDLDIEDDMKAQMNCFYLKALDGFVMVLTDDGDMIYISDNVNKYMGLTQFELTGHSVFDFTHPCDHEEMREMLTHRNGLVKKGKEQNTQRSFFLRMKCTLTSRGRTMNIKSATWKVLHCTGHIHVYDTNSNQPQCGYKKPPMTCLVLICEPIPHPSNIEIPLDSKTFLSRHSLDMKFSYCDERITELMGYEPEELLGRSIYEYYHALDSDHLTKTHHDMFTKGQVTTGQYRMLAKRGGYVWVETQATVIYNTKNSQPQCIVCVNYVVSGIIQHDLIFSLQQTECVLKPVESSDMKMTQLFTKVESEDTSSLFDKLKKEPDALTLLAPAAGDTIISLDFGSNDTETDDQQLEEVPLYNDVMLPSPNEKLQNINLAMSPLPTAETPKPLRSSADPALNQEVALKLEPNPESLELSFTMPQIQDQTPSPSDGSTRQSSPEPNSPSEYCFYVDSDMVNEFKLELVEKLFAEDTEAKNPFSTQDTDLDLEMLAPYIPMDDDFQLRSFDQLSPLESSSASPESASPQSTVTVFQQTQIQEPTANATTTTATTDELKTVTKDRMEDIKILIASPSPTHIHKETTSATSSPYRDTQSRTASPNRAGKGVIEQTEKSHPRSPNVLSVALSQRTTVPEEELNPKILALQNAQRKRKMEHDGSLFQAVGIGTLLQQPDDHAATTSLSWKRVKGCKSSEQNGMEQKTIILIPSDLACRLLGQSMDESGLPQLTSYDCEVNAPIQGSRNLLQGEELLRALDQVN
# Cytochrome P450 3A4 (Homo sapiens), sequence (P08684 whole entry, looked up): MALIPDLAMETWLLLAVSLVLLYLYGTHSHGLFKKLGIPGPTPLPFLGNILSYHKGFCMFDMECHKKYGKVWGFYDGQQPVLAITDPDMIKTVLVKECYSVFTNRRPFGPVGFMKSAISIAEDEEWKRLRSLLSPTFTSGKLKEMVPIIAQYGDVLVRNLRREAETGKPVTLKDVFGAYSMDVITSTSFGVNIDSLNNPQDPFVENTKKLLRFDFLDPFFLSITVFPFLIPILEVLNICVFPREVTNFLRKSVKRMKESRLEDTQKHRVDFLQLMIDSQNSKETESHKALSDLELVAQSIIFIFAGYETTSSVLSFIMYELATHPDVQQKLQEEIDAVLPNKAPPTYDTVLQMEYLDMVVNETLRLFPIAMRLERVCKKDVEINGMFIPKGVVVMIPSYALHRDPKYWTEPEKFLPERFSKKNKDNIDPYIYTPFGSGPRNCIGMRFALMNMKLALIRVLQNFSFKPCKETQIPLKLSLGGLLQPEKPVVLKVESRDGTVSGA
# Cytochrome P450 3A7 (Homo sapiens), sequence (P24462 whole entry, looked up): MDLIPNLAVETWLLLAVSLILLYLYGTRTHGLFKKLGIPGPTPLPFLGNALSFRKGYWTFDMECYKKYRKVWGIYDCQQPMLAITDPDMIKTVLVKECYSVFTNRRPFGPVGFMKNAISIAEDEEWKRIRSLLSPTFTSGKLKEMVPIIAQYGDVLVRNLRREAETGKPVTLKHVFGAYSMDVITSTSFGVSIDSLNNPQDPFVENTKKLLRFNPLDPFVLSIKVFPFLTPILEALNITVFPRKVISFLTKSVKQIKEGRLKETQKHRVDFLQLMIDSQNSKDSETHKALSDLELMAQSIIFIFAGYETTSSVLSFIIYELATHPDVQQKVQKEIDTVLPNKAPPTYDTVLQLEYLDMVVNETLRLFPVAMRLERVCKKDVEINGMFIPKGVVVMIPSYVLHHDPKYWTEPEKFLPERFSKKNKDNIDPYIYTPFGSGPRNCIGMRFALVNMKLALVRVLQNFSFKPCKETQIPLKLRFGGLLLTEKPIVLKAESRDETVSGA
smiles,measurement,setting,value
CC1(C)C(=O)NC(=O)N1CO,outcome,CYP4A11 (gene 1579),inactive
same,outcome,[1],inactive
same,outcome,[2],inactive
same,outcome,[3],inactive
same,outcome,[4],inactive
same,outcome,[5],inactive
same,outcome,[6],inactive
same,outcome,CYP3A5 (gene 1577),inactive
same,outcome,[7],inactive
same,outcome,[8],inactive
same,outcome,[9],inactive
same,outcome,[10],inactive
same,outcome,[11],inactive
same,outcome,[12],inactive
same,outcome,[13],inactive
same,outcome,[14],inactive
same,outcome,[15],inactive
same,outcome,[16],inactive
same,outcome,HGF (gene 3082),inactive
c1ccc2occc2c1,outcome,CYP4A11 (gene 1579),inactive
same,outcome,[1],inactive
same,outcome,[2],inactive
same,outcome,[3],inactive
same,outcome,[4],inactive
same,outcome,[5],inactive
same,outcome,[6],inactive
same,outcome,CYP3A5 (gene 1577),inactive
same,outcome,[7],inactive
same,outcome,[8],inactive
same,outcome,[9],inactive
same,outcome,[10],inactive
same,outcome,[11],inactive
same,outcome,[17],inactive
same,outcome,[12],inactive
same,outcome,[13],inactive
same,outcome,[15],inactive
same,outcome,[16],inactive
same,outcome,HGF (gene 3082),inactive
C=CCc1ccc(OC)c(OC)c1,outcome,CYP4A11 (gene 1579),inactive
same,outcome,[1],inactive
same,outcome,[2],inactive
same,outcome,[3],inactive
same,outcome,[4],inactive
same,outcome,[5],inactive
same,outcome,[6],inactive
same,outcome,CYP3A5 (gene 1577),inactive
same,outcome,[7],inactive
same,outcome,[8],inactive
same,outcome,[9],inactive
same,outcome,[10],inactive
same,outcome,[11],inactive
same,outcome,[17],inactive
same,outcome,[12],inactive
same,outcome,[13],inactive
same,outcome,[14],inactive
same,outcome,[15],inactive
same,outcome,[16],inactive
same,outcome,HGF (gene 3082),inactive
O=C(Oc1ccccc1)c1cccc(C(=O)Oc2ccccc2)c1,outcome,CYP4A11 (gene 1579),inactive
same,outcome,[1],inactive
same,outcome,[2],inactive
same,outcome,[3],inactive
same,outcome,[4],inactive
same,outcome,[5],inactive
same,outcome,[6],inactive
same,outcome,CYP3A5 (gene 1577),inactive
same,outcome,[7],inactive
same,outcome,[8],inactive
same,outcome,[9],inactive
same,outcome,[10],inactive
same,outcome,[11],inactive
same,outcome,[17],inactive
same,outcome,[12],inactive
same,outcome,[13],inactive
same,outcome,[15],inactive
same,outcome,[16],inactive
same,outcome,HGF (gene 3082),inactive
CC(C)(O)c1ccc(CNC(=O)c2cccnc2Oc2ccc(F)cc2)cc1,AC50,CYP4A11 (gene 1579),10.2 µM (active)
same,AC50,[1],8.47 µM (active)
same,outcome,[2],inactive
same,outcome,[3],inactive
same,outcome,[4],inactive
same,outcome,[5],inactive
same,AC50,[6],9.92 µM (active)
same,outcome,CYP3A5 (gene 1577),inactive
same,AC50,[7],21.9 µM (active)
same,AC50,[8],26.6 µM (active)
same,outcome,[9],inactive
same,outcome,[10],inactive
same,outcome,[11],inactive
same,outcome,[12],inactive
same,outcome,[13],inactive
same,outcome,[14],inactive
same,outcome,[15],inactive
same,outcome,[16],inactive
same,outcome,HGF (gene 3082),inactive
O=C1CCCCC1,outcome,CYP4A11 (gene 1579),inactive
same,outcome,[1],inactive
same,outcome,[2],inactive
same,outcome,[3],inactive
same,outcome,[4],inactive
same,outcome,[5],inactive
same,outcome,[6],inactive
same,outcome,CYP3A5 (gene 1577),inactive
same,outcome,[7],inactive
same,outcome,[8],inactive
same,outcome,[9],inactive
same,outcome,[10],inactive
same,outcome,[11],inactive
same,outcome,[17],inactive
same,outcome,[12],inactive
same,outcome,[13],inactive
same,outcome,[14],inactive
same,outcome,[15],inactive
same,outcome,[16],inactive
same,outcome,HGF (gene 3082),inactive
